# Data reported in PubChem BioAssay AID1259422 (The Scripps Research Institute Molecular Screening Center, 2018).
# Several values for one entry are separate records, joined by “and”; a condition that tells them apart may be missing. Identical values can stand only once. Out of some 640,000 compounds screened, about 9,300 (1.5%) were called active. What follows is part of a selection rich in actives, with near analogues and random picks from the rest. A number with no mark means an inactive call. No stated cut-off is given here; in the data, active means inhibition above about 32%; inactive means the rest.
# Experiment: TEAD-YAP interaction inhibition, primary screen, TEAD-YAP interaction inhibitor project, luminescence, HEK-TIYL cells (AID 1259422);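 further: 0% = median of test compound wells and 100% = reference inhibitor wells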
# Conditions: TEAD-Gal4/YAP UAS-luciferase luminescence, at 9.12 µM, stronger effect = higher value
row,SMILES,inhibition
1,O=C(N/N=C/c1ccc2c(c1)OCO2)c1cc(O)c(O)c(O)c1,9.47%
2,COc1ccc(/C=C2\Oc3cc(OC(=O)C4CC4)cc(C)c3C2=O)c(OC)c1OC,-17.3%
3,CCCOC(=O)c1[nH]c2c(c1C)C(=O)CC(c1cccs1)C2 (configuration not stated),54.8% (active)
4,CCC(=O)N(Cc1ccco1)Cc1cc2cc3c(cc2[nH]c1=O)OCCO3,-9.49%
5,COC(=O)c1cc(S(=O)(=O)Nc2ccc(C(C)=O)cc2)cn1C,-5.94%
6,Cc1ccsc1C(=O)NCC1CCC2(CCN(C(=O)c3ccc(F)cc3)CC2)O1 (configuration not stated),-0.6%
7,CCOc1ccc(C2=CC(c3cc(OC)c(OC)c(OC)c3)n3ncnc3N2)cc1 (configuration not stated),66.9% (active)
8,COc1cc(C(=O)N/N=C/c2cccs2)ccc1O,2.59%
9,C/C(=N\NC(=O)c1cccc(Br)c1)c1cc2ccc(O)cc2oc1=O,-10.3%
10,Ic1ccc2ncnc(NCc3ccco3)c2c1,15.7%
11,CCC(=O)Nc1ccccc1-c1nnn(CC(=O)Nc2ccc(CC)cc2)n1,12.7%
12,COc1ccc(Cn2c(SCC(=O)NCCc3ccc(OC)c(OC)c3)nc3ccsc3c2=O)cc1,11.1%
13,CCOC(=O)N/N=C/c1ccc(OS(=O)(=O)c2ccc(C)cc2)c(OC)c1,3.61%
14,OC1CCN(c2ccc(Nc3nccc(-c4cc(N5CCOCC5)cc(C(F)(F)F)c4)n3)cc2)CC1,31.8%
15,NC(=O)C(C(N)=O)C1OC(=O)C(Cl)=C1Cl (configuration not stated),0.04%
16,COc1ccc(C2=CC(c3ccc(OC)c(OC)c3)n3ncnc3N2)cc1OC (configuration not stated),3.8%
17,O=C(NCCOc1ccccc1)c1cnc(NCCCN2CCCC2=O)s1,-45.5%
18,Cc1ccccc1C(=O)NCC1(c2cccs2)CC1,-38.7%
19,Cc1ccc(Nc2nc3nonc3nc2NNc2ccccc2)cc1Cl,-9.84%
20,Cc1cc(/C=C2/C(=N)N3C=CSC3=NC2=O)c(C)n1-c1ccc(F)cc1,41.3% (active)
21,COC(=O)CCNc1ccc2c(c1)OCCO2,33.2% (active)
22,CS(=O)(=O)N(CC(O)Cn1c2ccccc2c2ccccc21)c1ccccc1I (configuration not stated),-12.3%
23,COc1ccc(N2CCN(S(=O)(=O)c3ccc(Cl)cc3)CC2)c([N+](=O)[O-])c1,6.09%

row,SMILES,inhibition
1,Fc1ccc(C2=Nc3ccc(F)cc3C(C3CC3)=NN2)cc1,-2.31%
2,O=[N+]([O-])c1ccc2cnn(-c3cccc(C(F)(F)F)c3)c2c1,-0.71%
3,COc1cccc(-n2c(SCC(=O)Nc3cccc(O)c3)nnc2-c2ccncc2)c1,1.48%
4,O=C(N/N=C/c1c(O)ccc2ccccc12)c1cc([N+](=O)[O-])cc([N+](=O)[O-])c1,3.24%
5,CC1CC(=O)Nc2ccccc2N1C(=O)Cc1ccc(Cl)cc1 (configuration not stated),-16.4%
6,COc1ccc(-n2c(C)cc(C(=O)COC(=O)COc3ccccc3C=O)c2C)cc1,5.99%
7,c1ccc2c(N3CCCCCC3)nc(CN3CCCCC3)nc2c1,3.64%
8,COc1cc(Nc2nc(-c3ccc(C(=O)NC4CC4)cc3)nc3c2ncn3-c2ccsc2)cc(OC)c1OC,22.8%
9,COC(=O)c1c(C)oc2c1cc(NS(=O)(=O)c1ccc(Cl)cc1)c1ccccc12,11.4%
10,O=c1c(/C=N/Nc2ccc(C(F)(F)F)cn2)c(Cl)nc2ccccn12,52.1% (active)
11,Cc1sc2ncn(CC(=O)NCCCC(=O)NCCC3=CCCCC3)c(=O)c2c1C,6.71%
12,O=C1C2C3C=CC(C3)C2C(=O)N1c1ccc(Oc2ccc(Br)cc2)cc1 (configuration not stated),-3.86%
13,O=C(NNc1nc(-c2cc3ccccc3oc2=O)cs1)c1ccccc1,-15%
14,COc1ccc(NC(=O)c2ccco2)cc1NC(=O)c1ccc(-c2ccccc2[N+](=O)[O-])o1,34.4% (active)
15,COc1ccc(-c2cc(C(=O)Nc3ccccc3)c3ccccc3n2)cc1,-2.31%
16,COc1ccc(C(=O)CSC2=C(C#N)C(c3cccs3)CC(=O)N2)cc1 (configuration not stated),-82.2%
17,O=C(c1ccc(Nc2nccc(-c3ccc4c(=O)[nH]c(C5CC5)nc4c3)n2)cc1)N1CCCC1,-6.26%
18,COc1ccc(CCNc2nc(C)nc3sc(C)cc23)cc1OC,41.7% (active)
19,COC(=O)C(C)n1cnc2sc(-c3ccccc3)cc2c1=O (configuration not stated),-25.2%
20,Cc1ccc(N2CCN(C(=O)c3c(F)cccc3Cl)CC2)nn1,-8.28%
21,COc1ccc(CNC(=O)Nc2ccc(OC)cc2OC)cc1,0.36%
22,O=C(CC1C(=O)N(c2ccc(F)cc2)C(=O)N1Cc1cccs1)Nc1ccc(F)cc1 (configuration not stated),5.51%
23,CCOc1ccc(C2N(c3cccc(Cl)c3)C(=O)C3CCCN32)cc1OC (configuration not stated),0.7%

row,SMILES,inhibition
1,O=C(OCCN1C(=O)c2cccc3c(N4CCCCC4)ccc(c23)C1=O)c1cc(Cl)cc(Cl)c1,-2.51%
2,Cc1c(SC(F)(F)C(F)C(F)(F)F)c(=O)n(-c2ccccc2)n1C (configuration not stated),18.8%
3,CCOc1cccc(/C=N/NC(=O)c2ccc(C)nc2)c1O,18.1%
4,COc1ccc(CCNc2nc(-c3c(C)noc3C)nc3c2ncn3Cc2ccc(C(F)(F)F)cc2)cc1,40.4% (active)
5,O=C(O)CCn1c(-c2ccccc2)csc1=Nc1ccccc1,-48.6%
6,O=C(NC1CC1)C1CCN(C(=O)c2sccc2-n2cccc2)CC1,0.5%
7,COc1cc(C2C(C(=O)OC3CCCCC3)=C(C)NC3=C2C(=O)CC(c2ccccc2)C3)cc(Cl)c1O (configuration not stated),-1.53%
8,CCOc1ccc(Cl)cc1S(N)(=O)=O,-4.54%
9,CCc1ccccc1NC(=O)c1ccc(F)c(S(=O)(=O)NC2CCCCCC2)c1,-8.09%
10,COc1ccccc1N/C=C/C(=O)c1ccc(OC)c(OC)c1,-24% and -18.3%
11,COc1ccc(C(=O)Nc2nc(C)c(C)s2)c(OC)c1,94.8% (active)
12,CC(=O)c1ccc(NC(=O)/C=C/c2cccc([N+](=O)[O-])c2)cc1,-22.5%
13,CCOC(=O)C1(CO)NC(c2ccc(O)cc2)C2C(=O)N(C)C(=O)C21 (configuration not stated),-8.15%
14,Cc1cc(NC(=O)c2cccs2)ncc1NC(=O)c1ccccc1F,-50.5%
15,COC(=O)c1ccc(C)c(NC(=O)Nc2cccc(Cl)c2)c1,7.6%
16,COc1cccc(C=Nc2ccc(N)c(Cl)c2)c1O,6.6%
17,CC(NC(=O)CCc1ccccc1)c1nnc2n1CCN(Cc1cccc(F)c1F)CC2 (configuration not stated),-34.9%
18,COc1ccccc1Nc1nc(-c2cc3cccc(OC)c3oc2=O)cs1,58% (active)
19,Clc1ccccc1OCc1nn2c(Cc3ccccc3)nnc2s1,-7.7%
20,CCc1ccc(OCC(=O)Nc2nc(C)c(C)s2)c(Br)c1,77.7% (active)
21,CCOC(=O)/C(N=Nc1cc(C(=O)O)cc(C(=O)O)c1)=C(\C)O,8.94%
22,COc1ccc(C(=O)Nc2c3c(nn2-c2ccc(F)cc2)CS(=O)C3)c(OC)c1 (configuration not stated),0.99%
23,OCCNCCCOc1ccc(I)cc1,15.9%

row,SMILES,inhibition
1,COc1ccc(Cn2c(NCCO)nc3c2c(=O)n(C)c(=O)n3C)cc1,40.8% (active)
2,COCCCNC(=O)Cn1cc(/C=C(\C#N)C(=O)NCc2ccco2)c2ccccc21,3.94%
3,CN1CCN(c2ncnc3c2cnn3-c2ccc(Cl)c(Cl)c2)CC1,32.8% (active)
4,Cc1ccccc1-n1c(C)cc(/C=C2\NC(=O)NC2=O)c1C,57.4% (active)
5,COc1ccc(N2CCN(C(CNC(=O)c3cccs3)c3ccc4c(c3)OCO4)CC2)cc1 (configuration not stated),-22.3%
6,FC(F)(F)c1cccc(N2N=C(/C=C/c3ccccc3)CC2c2ccccc2)c1 (configuration not stated),-3.08%
7,CCOC(=O)C1(CCOc2ccccc2)CCN(Cc2cnn(C(C)C)c2)CC1,10.3%
8,C=CC(=O)Nc1ccc(OC)cc1OC,43.2% (active)
9,O=C1CC(=O)Nc2cc(S(=O)(=O)N3CCCc4ccccc43)ccc2N1,5.24%
10,Cc1cc(-c2nc3cc(N)ccc3o2)ccc1Br,1.99%
11,COc1ccc(-c2cn3c4ccccc4n(CCN4CCOCC4)c3n2)cc1,-4.68%
12,Cc1cnc(Nc2ccncc2)nc1Nc1ccc(Oc2ccccc2)cc1,45.7% (active)
13,Fc1ccc(-c2cnc3ccc(NC4CCOCC4)nn23)cc1Cl,43.8% (active)
14,COC(=O)c1ccc(/C=C2/SC(N)=NC2=O)cc1,16%
15,COc1ccc(-n2nnnc2-c2nc3ccccc3s2)cc1,74.2% (active)
16,COc1ccc(NC(=O)C2C3C=CC4(O3)C2C(=O)N(CCC(C)C)C4C(=O)NC2CCCCC2)cc1 (configuration not stated),6.81%
17,CCCCSc1nnc(NC(=O)C2CC2)s1,-17.5%
18,COc1cc(C(=O)Nc2cccc(-c3cn4ccc(C)cc4n3)c2)cc(OC)c1OC,-17.7%
19,Cc1ccc(C(=O)COC(=O)c2ccc(-n3cnnn3)cc2)cc1,11.7%
20,O=S(=O)(c1ccc(Br)c2ccccc12)N1CCN(Cc2ccccc2)CC1,14.9%
21,O=C(COc1ccc(Cl)cc1)Nc1ncc(Cc2ccc(F)cc2)s1,5.3%
22,Cn1cc(-c2ccc3cnc(Nc4ccc(-n5cnc(N6CCOCC6)n5)cc4)nc3c2-c2cnn(C)c2)cn1,88.5% (active)
23,Cc1cccc(N2CCN(C(=O)c3cccc(C#N)c3)CC2C)c1 (configuration not stated),41.6% (active)
